mcGAS MS inh – mouse cGAS inhibition by mass spec | Q8C6L5 | 130,000 compounds, 0.18% hits | recombinant mouse cGAS, cGAMP by RapidFire MS | inhibition, % at 12.5 µM | AID 1259397;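 active means inhibition of cGAS enzyme activity at or above 60%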;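 further: enzyme stimulated by 45 bp dsDNA with ATP and GTP substrates; cGAMP share of summed cGAMP plus half ATP and half GTP signals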
Numbers without * were called inactive. The full list was thinned out, with hits kept by preference.

SMILES	mcGAS MS inh
Cc1cc(C(=O)NNC(=O)CCNC(=O)c2ccco2)c(C)o1	-7.1
CCn1cc(C(=O)N2CCNCC2)c2nn(-c3ccccc3)c(=O)c-2c1	-0.9
C#CCNC(=O)N1CCN(S(=O)(=O)c2ccc(OC)c(OC)c2)CC1	-27.8
CC(=O)Oc1ccccc1CN1C(=O)C(C)(C)ON=C1c1ccc(C(F)(F)F)cc1	-12.8
Cc1cc(C)cc(CN2C(=O)NC3(CCOc4ccccc43)C2=O)c1 (stereo not given)	-5.2
C/C(=N/Nc1nc(Cl)c(C#N)c(Cl)c1Cl)c1ccc(N)cc1	39.2
CN(Cc1nc2ccccc2n1C)C(=O)c1ccc(-c2ncn[nH]2)cc1	-23.5
O=C(N=C1OC(COc2ccccc2)CS1)c1ccccc1 (stereo not given)	-4.4
O=C(NCC(F)(F)F)c1cn(-c2ccc(Br)cc2)nn1	-11.0
O=c1/c(=C/c2ccc([N+](=O)[O-])cc2)sc2nc3cc(Br)cnc3n12	84.5*
c1ccc2c(c1)ncn1nc(CN3CCCCC3)nc21	-4.9
CC(C)=NNc1nc(Cl)c(C#N)c(Cl)c1Cl	74.5*
O=C1N=c2ccccc2=C1c1sc(N2CCCCC2)nc1O	88.3*
O=c1ccc(-c2ccccc2)nn1CCCNS(=O)(=O)c1ccccc1C(F)(F)F	6.8
Cc1nc(C)c(CN2CCCC(C(=O)Nc3cccc(-n4cccn4)c3)C2)nc1C (stereo not given)	-1.6
CCc1nc2c3ccccc3ncn2n1	-8.1
COc1cccc(CNC(=O)CCC2CCCN(C(=O)Cn3nc4ccccc4n3)C2)c1 (stereo not given)	-9.7
C=CCSc1nnc(N)s1	-7.1
O=C(Nc1ncc([N+](=O)[O-])s1)c1ccc(=O)n(Cc2ccc(F)cc2)c1	9.0
CC1Oc2ccccc2N(Cc2ccccc2Cl)C1=O (stereo not given)	-14.6
COc1ccc(CNc2c[nH]c(=O)cc2C)cc1OCCCC#N	83.1*
O=c1c(=Cc2ccccc2I)sc2nc3ccccc3n12	-2.6
O=c1oc2c(O)c(O)cc3c(=O)oc4c(O)c(O)cc1c4c23	93.4*
N#Cc1ccc(Oc2ncccc2[N+](=O)[O-])c(Cl)c1	-6.9

Compound activity as filed in PubChem.
